Results: PubChem BioAssay (NCI)
Compounds without any hit were thinned out: in the full panel of roughly 79,000, 15% have a hit. Activity calls are given as the source filed them. Cut-off read from the data, not from the text of the source: active = growth inhibition above about 70%; inactive = the rest.

What was measured:
[1] = NCI Yeast Anticancer Drug Screen. Data for the rad52 strain (AID 147);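 note: 0% = growth of vehicle-treated control cultures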; settings: S. cerevisiae rad52 mutant growth inhibition, stronger effect = higher value
Procedure, shortened: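 Vehicle-treated cultures served as the reference for growth inhibition of compound-exposed yeast bearing a DNA repair mutation.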

[2] = NCI Yeast Anticancer Drug Screen. Data for the wt1 strain (AID 149);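 note: 0% = growth of vehicle-treated wt1 cultures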; settings: S. cerevisiae wt1 strain (SPY 50644) growth inhibition, stronger effect = higher value
Procedure, shortened: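 Measured: growth of wt1 yeast under compound versus vehicle treatment, reported as inhibition.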

[3] = NCI Yeast Anticancer Drug Screen. Data for the rad50EPP+ strain (AID 151);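 note: 0% = growth of vehicle-treated control cultures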; settings: S. cerevisiae rad50 mutant strain, stronger effect = higher value
Procedure, shortened: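 In this screen, rad50EPP+ yeast were exposed to compounds. Growth inhibition was scored against vehicle-treated controls.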

[4] = NCI Yeast Anticancer Drug Screen. Data for the rad50 strain (AID 155);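 note: 0% = growth of vehicle-only cultures of the same strain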; settings: S. cerevisiae rad50 strain growth inhibition, stronger effect = higher value
Procedure, shortened: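 Growth of the mutant yeast was measured after compound exposure and referenced to vehicle-treated cultures.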

[5] = NCI Yeast Anticancer Drug Screen. Data for the mec2-1 strain (AID 157); settings: S. cerevisiae mec2-1 strain, stronger effect = higher value
Procedure, shortened: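 Vehicle-treated cultures served as reference for growth inhibition of compound-exposed mec2-1 yeast.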

[6] = NCI Yeast Anticancer Drug Screen. Data for the rad14 strain (AID 159);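 note: 0% = growth of vehicle-treated control cultures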; settings: S. cerevisiae rad14 strain growth inhibition, stronger effect = higher value
Procedure, shortened: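 Here, inhibition of yeast growth was measured after compound exposure, using a strain with a genetic defect in DNA damage repair and vehicle-treated cultures as the reference.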

[7] = NCI Yeast Anticancer Drug Screen. Data for the sgs1 mgt1 strain (AID 161);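 note: 0% = growth of cultures given vehicle only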; settings: S. cerevisiae sgs1 mgt1 strain, stronger effect = higher value
Procedure, shortened: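 Mutant yeast exposed to compound; growth scored against vehicle-only wells.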

[8] = NCI Yeast Anticancer Drug Screen. Data for the CLN2oe strain (AID 163);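 note: 0% = growth of vehicle-only control cultures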; settings: S. cerevisiae CLN2oe strain, stronger effect = higher value
Procedure, shortened: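 Inhibition relative to vehicle-treated yeast is reported. Cells: strain with genetic alteration in cell-cycle control, grown with compound.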

[9] = NCI Yeast Anticancer Drug Screen. Data for the cln2 rad14 strain (AID 165);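 note: 0% = growth equal to vehicle treated cultures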; settings: S. cerevisiae cln2 rad14 strain, stronger effect = higher value
Procedure, shortened: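 Each compound was tested on cln2 rad14 yeast. Inhibition of growth was calculated against vehicle-exposed controls.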

[10] = NCI Yeast Anticancer Drug Screen. Data for the bub3 strain (AID 167); settings: S. cerevisiae bub3 mutant strain, stronger effect = higher value
Procedure, shortened: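 Whole-cell yeast assay. The mutant strain was incubated with compounds, and growth inhibition was determined by comparison with vehicle-treated cells.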

[11] = NCI Yeast Anticancer Drug Screen. Data for the wt2 strain (AID 169);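 note: 0% = growth of vehicle-treated yeast cultures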; settings: S. cerevisiae wt2 strain growth inhibition, stronger effect = higher value
Procedure, shortened: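 Inhibition of yeast growth was determined after compound treatment, normalised to controls receiving only vehicle.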

[12] = NCI Yeast Anticancer Drug Screen. Data for the mlh1 strain (AID 171);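 note: 0% = growth of vehicle-treated control cultures of the same strain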; settings: S. cerevisiae mlh1 strain growth inhibition, stronger effect = higher value
Procedure, shortened: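 Vehicle-normalised growth inhibition of a repair- or checkpoint-altered yeast strain following compound treatment.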

[13] = NCI Yeast Anticancer Drug Screen. Data for the sgs1 strain (AID 173);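 note: 0% = growth of vehicle-only control cultures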; settings: S. cerevisiae sgs1 mutant, stronger effect = higher value
Procedure, shortened: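 Screen format: yeast with repair or checkpoint alterations, compound exposure, growth read relative to vehicle.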

[14] = NCI Yeast Anticancer Drug Screen. Data for the mlh1 rad18 strain (AID 175); settings: S. cerevisiae mlh1 rad18 strain growth inhibition, stronger effect = higher value
Procedure, shortened: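 Vehicle-treated cultures served as the reference for growth inhibition in a yeast strain carrying DNA damage repair alterations exposed to each compound.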

[15] = NCI Yeast Anticancer Drug Screen. Data for the rad18 strain (AID 177); settings: S. cerevisiae rad18 mutant growth inhibition, stronger effect = higher value
Procedure, shortened: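 Test articles were incubated with altered yeast defective in DNA damage repair. Results are given as inhibition of growth versus vehicle.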

[16] = at 5.0 µM (retest, dose inferred, filed as 0.5)
[17] = at 50.0 µM (retest, dose inferred, filed as 5.0)

Measured: growth inhibition

CCN(CC)[P+](c1ccccc1O)(N(CC)CC)N(CC)CC
active: [1]; at 100.0 µM 85% | [2]; at 100.0 µM 84% | [4]; at 100.0 µM 90% | [5]; at 100.0 µM 85% | [6]; at 100.0 µM 95% | [7]; [17] 99% | [8]; at 100.0 µM 93% | [9]; [17] 96% | [10]; [17] 98% | [10]; at 100.0 µM 87% | [11]; at 100.0 µM 77% | [12]; at 100.0 µM 73% | [13]; at 100.0 µM 74% | [14]; [17] 74% | [14]; at 50.0 µM 70.2% | [15]; at 100.0 µM 90%
inactive: [1]; at 1.2 µM -25% | [1]; at 3.7 µM -15% | [1]; at 11.0 µM 17% | [1]; at 33.0 µM 27% | [2]; at 1.2 µM -35% | [2]; at 3.7 µM -25% | [2]; at 11.0 µM 12% | [2]; at 33.0 µM 34% | [3]; at 1.2 µM -35% | [3]; at 3.7 µM -26% | [3]; at 11.0 µM -33% | [3]; at 33.0 µM -31% | [3]; at 100.0 µM -34% | [4]; at 1.2 µM -30% | [4]; at 3.7 µM 9% | [4]; [16] 37% | [4]; at 11.0 µM 43% | [4]; at 33.0 µM 54% | [4]; [17] 68% | [4]; at 50.0 µM 61.5% | [5]; at 1.2 µM -78% | [5]; at 3.7 µM -39% | [5]; [16] 28% | [5]; at 11.0 µM 29% | [5]; at 33.0 µM 24% | [5]; [17] 55% | [5]; at 50.0 µM 62.1% | [6]; at 1.2 µM -46% | [6]; at 3.7 µM -38% | [6]; at 11.0 µM -21% | [6]; at 33.0 µM 32% | [7]; [16] 7% | [7]; at 50.0 µM 64.8% | [8]; at 1.2 µM -56% | [8]; at 3.7 µM -8% | [8]; at 11.0 µM -23% | [8]; at 33.0 µM 5% | [9]; [16] 8% | [9]; at 50.0 µM 57.6% | [10]; at 1.2 µM -41% | [10]; at 3.7 µM -3% | [10]; [16] 23% | [10]; at 11.0 µM 23% | [10]; at 33.0 µM 60% | [10]; at 50.0 µM 54.6% | [11]; at 1.2 µM -25% | [11]; at 3.7 µM -13% | [11]; at 11.0 µM -19% | [11]; at 33.0 µM 7% | [12]; at 1.2 µM -60% | [12]; at 3.7 µM -61% | [12]; at 11.0 µM -22% | [12]; at 33.0 µM 30% | [13]; at 1.2 µM -82% | [13]; at 3.7 µM -50% | [13]; at 11.0 µM -25% | [13]; at 33.0 µM 11% | [14]; [16] 39% | [15]; at 1.2 µM -6% | [15]; at 3.7 µM 37% | [15]; at 11.0 µM 53% | [15]; at 33.0 µM 59%
